Only a selection was taken, and hits are over-represented in it overall.
FECH block = inhibitors of human ferrochelatase, primary screen, biochemical, purified FECH, Ni-mesoporphyrin absorbance; Ferrochelatase, mitochondrial (Homo sapiens), P22830; Ni-mesoporphyrin absorbance 550 nm; calls only at 10 µM (by protocol); actives 3.3% (n = 20,000);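 active means enzyme reaction rate more than 3 SD below the solvent-only control wells on the same plate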;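 further: lower slope than DMSO wells means FECH inhibition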
Target sequence (P22830 whole entry, looked up): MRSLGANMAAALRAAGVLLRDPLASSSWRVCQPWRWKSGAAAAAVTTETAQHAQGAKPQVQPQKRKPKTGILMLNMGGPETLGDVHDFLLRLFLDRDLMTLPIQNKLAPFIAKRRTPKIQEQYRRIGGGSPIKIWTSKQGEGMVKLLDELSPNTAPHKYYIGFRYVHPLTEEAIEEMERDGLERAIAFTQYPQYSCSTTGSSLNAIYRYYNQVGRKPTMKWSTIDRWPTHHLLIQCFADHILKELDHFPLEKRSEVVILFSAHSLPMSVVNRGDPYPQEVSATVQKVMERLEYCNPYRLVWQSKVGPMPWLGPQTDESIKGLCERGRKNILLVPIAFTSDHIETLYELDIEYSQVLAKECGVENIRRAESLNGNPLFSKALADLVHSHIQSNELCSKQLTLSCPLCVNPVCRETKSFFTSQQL
Starred values were filed as active, the others as inactive; i = inactive; + = active, no number.

SMILES	FECH block
CCN1CCCC(c2nccn2CCc2n[nH]c(=O)[nH]2)C1 (configuration not stated)	i
CCc1ccccc1NCc1cc(=O)n2[nH]c(NCc3ccc(OC)cc3)nc2n1	i
CCCNC(=O)c1ccc(Cn2c(=O)c3cc(OC)c(OC)cc3n(CC(=O)NC(C)CC)c2=O)cc1 (configuration not stated)	i
CCc1cnc(C)nc1N1CCN(Cc2cn[nH]c2-c2ccccc2)CC1	i
COc1ccc(Cn2c(CNC(=O)Cc3cccc(OC)c3)nc3cccnc32)cc1	i
CCc1ccc(S(=O)(=O)N2CCN(c3cc(-c4ccc(F)cc4)ncn3)CC2)cc1	i
COc1ccccc1CNC(=O)c1nc[nH]c1C(=O)N1CCC(C)CC1	i
CCc1nc(OCC(=O)NCc2ccc(C)cc2)c2c(-c3ccc(F)cc3)noc2n1	i
CC(=O)Nc1nc2n(n1)C(c1c(F)cccc1Cl)C=C(c1ccc(Cl)cc1)N2 (configuration not stated)	i
Cc1c(NCc2ccccn2)cccc1C(=O)NCCN1CCNC1=O	i
O=C(CN1CCCN(Cc2cccc(F)c2)S1(=O)=O)Nc1ccccc1	i
Cc1ccc(NCc2ccc(C(=O)N3CCC(C(=O)O)CC3)cc2)cc1	i
O=C(CN1c2ccc(Br)cc2-c2ccccc2S1(=O)=O)N1CCc2ccccc2C1	i
CCC(=O)Nc1nc2n(n1)C(c1ccc(Cl)cc1)C=C(c1ccc(Cl)cc1)N2 (configuration not stated)	i
Cc1cccc(NCc2cc(=O)n3[nH]c(NCc4ccccc4Cl)nc3n2)c1C	i
COc1cccc(-c2cc(N3CCN(S(=O)(=O)c4ccc(OC)c(Cl)c4)CC3)ncn2)c1	i
CCC(=O)Nc1nc2n(n1)C(c1c(F)cccc1Cl)C=C(c1ccc(Cl)cc1)N2 (configuration not stated)	i
CCc1c(C)nc2ncnn2c1Sc1ccc(NC(=O)Nc2ccc(F)cc2)cc1	i
CCOC(=O)N1CCC(n2ccnc2-c2c(F)cc(OC)cc2F)CC1	i
CSc1cccc(NC(=O)CN2CCN(Cc3ccccc3)S2(=O)=O)c1	i
Cc1ccccc1OCC(=O)Nc1ccc(C)c(OCc2cc(=O)n3cccc(C)c3n2)c1	+
CN1CCCC(CCNC(=O)CCN2CCCCO2)C1 (configuration not stated)	i
CN(CC(=O)Nc1cnc2n1CCCC2)Cc1cccnc1	i
Cc1ccc(N(Cc2nc3nc(C)cc(C)n3n2)S(C)(=O)=O)cc1	i
CCN(CC)c1ncc(NS(=O)(=O)c2ccc(OC)cc2)cc1C(=O)O	i
SMILES	FECH block
COc1ccc(Cl)cc1NCc1cc(=O)n2[nH]c(-c3ccc(C(C)(C)C)cc3)nc2n1	+
Cc1ccccc1-c1nc2nc(CNc3c(C)cccc3C)cc(=O)n2[nH]1	i
Cc1ncc(-c2c(-c3ccccc3)ncn2CCN2CCCOC2=O)[nH]1	+
CCc1ccc(C(=O)NCCn2c(CCc3ccccc3)nc3cccnc32)cc1	i
CC(Cc1cnccn1)NC(=O)c1cccc(-c2cccc(F)c2)c1 (configuration not stated)	i
Cc1cccc(CN2CCCN(CC(=O)Nc3ccc(F)c(Cl)c3)S2(=O)=O)c1	+
CC(C)CN(CC(C)C)c1ncc(NS(=O)(=O)c2ccc(Cl)s2)cc1C(=O)O	i
Cc1ccc(N2C(=O)N(CC(=O)NC3CCCCC3)c3ccccc3S2(=O)=O)c(C)c1	i
CCOc1ccc(CCNC(=O)c2cccn2-c2nnc(N3CCCCC3)s2)cc1	i
COc1cc2c(cc1CN1CCOC(CCNC(C)=O)C1)OCO2 (configuration not stated)	i
COc1ccc(Nc2nc(NCC(C)O)nc3c2cnn3-c2ccccc2)cc1 (configuration not stated)	+
Cc1ccc(CN2CCCN(CC(=O)NCc3ccccc3)S2(=O)=O)cc1	+
CCN(CC)CCCNC(=O)C1CCN(c2ccc(-c3ccccc3)nn2)CC1	i
Cc1ccc(S(=O)(=O)N(Cc2nc3nc(C)c(Cl)c(C)n3n2)c2ccccc2)cc1	i
CC(C)Cc1cc(CNC(=O)c2ccc(NC(=O)C3CCC3)cc2)on1	i
O=C(CN1C(=O)COc2ccccc21)N1CCC(c2nc(-c3ccccc3)no2)CC1	i
COc1ccc(Cl)cc1C(=O)Nc1cccc(N2CCCS2(=O)=O)c1	i
CC(C)OCCCNc1nc(Nc2ccc(Cl)cc2)c2cnn(-c3ccccc3)c2n1	+
CC(C)CCNC(=O)c1nc[nH]c1C(=O)NCc1ccccc1	i
Cc1ccc(C)c(Nc2c(-c3ccc4c(c3)CCCC4)c(=O)c2=O)c1	+
CCOc1ccc(-c2nc(SCC(=O)NCCc3ccccc3)n3[nH]c(=O)cc3n2)cc1	i
COc1ccc(Cn2c(CNS(=O)(=O)c3ccc(C)cc3C)nc3cccnc32)cc1	i
NS(=O)(=O)c1ccc(NC(=O)c2c(-c3ccccc3)c(-c3ccccc3)n[nH]c2=O)cc1	i
CCCn1cnc2nc(CSc3ccccc3NC(=O)c3ccccc3)cc(=O)n21	i
CC(C)c1noc(CN(C)C2CCN(C(=O)c3cccs3)CC2)n1	i
SMILES	FECH block
CCc1cc(CN(C)C(=O)c2cn3c4c(cccc4c2=O)CC3)on1	+
COc1cc(C(=O)N(Cc2nc3nc(C)cc(C)n3n2)c2cccc(C)c2)cc(OC)c1OC	i
Cc1nc(N(C)CCC(O)c2ccccc2)c2ccsc2n1 (configuration not stated)	i
CCc1ccc2c(c1)-c1ccccc1S(=O)(=O)N2CC(=O)NCc1cccnc1	+
COc1ccc(C(=O)Nc2ccccc2Sc2c(C)c(C)nc3ncnn23)cc1	+
CCn1c(CNS(=O)(=O)c2cc(C)ccc2C)nc2cccnc21	i
COc1ccc(-c2cc(C(=O)Nc3ccc(S(N)(=O)=O)cc3)no2)cc1	+
Cc1cccc(NCc2cc(=O)n3[nH]c(NCc4ccccc4)nc3n2)c1	i
Cc1cc(NC(=O)CC(C)(C)C)n(-c2ncnc3c2cnn3-c2cccc(Cl)c2)n1	i
Cc1ccc(Cl)cc1NC(=O)C1CCCN1S(=O)(=O)c1cc2c(cc1C)NC(=O)CO2 (configuration not stated)	i
C=CCn1cc(CN(C)C(C)CC(=O)NC)c(C)n1 (configuration not stated)	i
Cc1cc(F)ccc1NC(=O)CN(C)S(=O)(=O)c1ccc(C(=O)N2CCOCC2)s1	i
Cc1ccc2cc(C3(O)CCN(C(=O)CCn4cnnn4)CC3)ccc2n1	i
CC(C)NC(=O)[C@@H]1C[C@@H](N)CN1CCn1c(=O)oc2ccccc21	i
Nc1ccc(S(=O)(=O)N2CCOCC2)cc1S(N)(=O)=O	+
CCC1=C(c2ccc(OC)cc2)S(=O)(=O)N(CC(=O)Nc2ccc(OC)cc2OC)C1=O	i
CCc1c(C)nc2ncnn2c1Sc1ccccc1NC(=O)COc1ccc(C)cc1	i
Cc1cnc(CN(C)C(=O)c2cc(CN3CCC(Cc4ccccc4)CC3)on2)[nH]1	i
CSc1ccc(CNC(=O)CSc2cc(Oc3cc(C)cc(C)c3)ncn2)cc1	+
Cc1ccc(-n2c(CN3CCN(S(=O)(=O)c4cc(C)c(C)cc4C)CC3)nc3cccnc32)cc1	i
Cc1ccc(C)c(OCCN(C)C(=O)c2cc3ncc(CCO)cn3n2)c1	+
CCc1c(C)nc2ncnn2c1Sc1ccc(NC(=O)c2cccs2)cc1	i
O=C(O)CCn1c(C2CCCCC2)n[nH]c1=O	i

Screening results (PubChem BioAssay)
